IL1B secr inh – inflammasome signaling inhibition, IL-1 beta readout; THP-1 LPS/ATP IL-1B secretion, AlphaLISA, 16 h; active compounds read low; activity change, % at 57.5 µM; 4.7% of 360,000 active; AID 743279; in the data active = activity change below about -50%; inconclusive = mostly about -30% to -49%
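Secreted IL-1B measured by AlphaLISA bead assay after 16 h compound exposure of THP-1 cells; compounds (final up to 57.5 uM) added 1 h before LPS (250 ng/mL) and ATP (1.25 mM) stimulation; lower signal means less secretion.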
12-LOX inh – ALOX12 (human) lipoxygenase inhibition; purified 12hLO, xylenol orange hydroperoxide absorbance; Potency, µM (titrated, usually from 108 µM), hits mostly inhibitors; 1.1% of 580,000 active
Target sequence (P18054 whole entry, looked up): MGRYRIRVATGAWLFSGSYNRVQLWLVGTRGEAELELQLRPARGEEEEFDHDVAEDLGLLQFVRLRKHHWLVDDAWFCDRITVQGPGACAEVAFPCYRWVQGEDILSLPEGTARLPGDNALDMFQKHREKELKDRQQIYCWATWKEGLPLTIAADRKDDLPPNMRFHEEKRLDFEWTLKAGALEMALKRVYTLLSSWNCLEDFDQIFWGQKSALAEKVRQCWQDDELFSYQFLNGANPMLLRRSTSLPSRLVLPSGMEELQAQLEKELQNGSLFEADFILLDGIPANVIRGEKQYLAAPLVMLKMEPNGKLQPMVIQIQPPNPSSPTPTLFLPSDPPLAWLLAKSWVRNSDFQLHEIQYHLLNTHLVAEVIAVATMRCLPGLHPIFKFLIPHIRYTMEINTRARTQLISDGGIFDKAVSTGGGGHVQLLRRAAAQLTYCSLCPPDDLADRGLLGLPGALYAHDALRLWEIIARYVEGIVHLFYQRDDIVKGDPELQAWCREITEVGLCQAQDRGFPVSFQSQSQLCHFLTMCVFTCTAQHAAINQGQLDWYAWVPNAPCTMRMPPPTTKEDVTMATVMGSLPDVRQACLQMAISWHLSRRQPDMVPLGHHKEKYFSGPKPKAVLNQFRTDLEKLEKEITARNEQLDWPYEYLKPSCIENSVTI
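Purified human 12hLO at 150 nM in 25 mM Hepes, 0.01% Triton X-100, pH 7.0, preincubated 15 min at room temperature with compound. Reaction started with 40 uM arachidonic acid, 30 min at room temperature. Hydroperoxide measured by Fe-xylenol orange, 573/405 nm absorbance ratio.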
HT1080 IDH1KD tx – HT-1080 IDH1 knockdown cell toxicity (counter line); HT-1080 IDH1 knockdown viability, ATP luminescence, 48 h; Potency, µM (top dose mostly 46.1 µM), hits mostly cytotoxic; 2% of 360,000 active; AID 686971
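IDH1KD HT-1080 cells, 750/well, RPMI + 5% FBS; compound pinned after 2 h settling; 48 h, 37 °C; CellTiter-Glo luminescence; % activity normalised to DMSO and no-cell wells; curves fitted, classed by r2 and efficacy.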
HT1080NT lethal – kills 2HG-producing HT-1080-NT fibrosarcoma cells; HT-1080-NT fibrosarcoma viability, CellTiter-Glo ATP luminescence, 48 h; Potency, µM (titrated, usually from 46.1 µM), most hits filed as cytotoxic; 1.6% of 360,000 active;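 also: NT is the 2HG producing partner of a matched IDH1 knockdown line; nearly all actives have a fitted effect of over 55% in size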
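Viability by CellTiter-Glo luminescence after 48 h compound exposure at 37C of HT-1080-NT cells (750/well, RPMI, 5% FBS). % activity scaled between DMSO wells and medium-only wells, then curve-fitted and categorized by curve class.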
TDP1 cell noCPT – qHTS for Inhibitors of human tyrosyl-DNA phosphodiesterase 1 (TDP1): qHTS in cells in absence of CPT | DT40 Tdp1-/- hTDP1 cells, no CPT, ATP luminescence, 48 h | Potency, µM (series often up to 46.2 µM), most hits filed as inhibitors | 15% of 420,000 active | AID 686978, 2013; also: nearly all actives have a fitted effect of over 55% in size
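Readout: luminescence from CellTiter-Glo after 30 min in the dark at RT. Cells: DT40 Tdp1-/- with stable hTDP1, 400/well. Exposure: compounds alone, ≥48 hr, 37 °C.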
DT40 TDP1 CPT – growth inhibition of DT40 Tdp1-/-;hTDP1 cells with camptothecin (screen for TDP1 inhibitors); chicken DT40 Tdp1-/-;hTDP1 cells + 20 nM CPT, ATP luminescence, 48 h; Potency, µM (highest dose often 46.2 µM), hits mostly inhibitors; 12% of 420,000 active; AID 686979; also: nearly all actives have a fitted effect of over 55% in size
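Cell growth measured by CellTiter-Glo luminescence after a minimum 48 h, 37 C compound exposure with 20 nM CPT in Tdp1-knockout DT40 cells stably expressing hTDP1, seeded 400/well; qHTS titration format.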
Each line names hits and unclear results; the compound was inactive in the other large screens. Only a selection was taken, and hits are over-represented in it overall. Unless noted, calls follow the shape of the dose curve; as a rule, active = well fitted curve in the direction sought with a large enough effect; inconclusive = small, poorly fitted or top-dose-only effect, or another doubt; inactive = no such curve, though single readings can be large; an effect the other way counts as inactive or inconclusive.

O=C1C=CC(=O)N1c1cccc(-c2ccccc2)c1	IL1B secr inh -65, 12-LOX inh inconclusive, HT1080 IDH1KD tx inconclusive, HT1080NT lethal 21µM, TDP1 cell noCPT 0.73µM, DT40 TDP1 CPT 0.65µM
O=C(O)CCc1cccc(Cl)c1	none (no result: IL1B secr inh, HT1080 IDH1KD tx, HT1080NT lethal, TDP1 cell noCPT, DT40 TDP1 CPT)
c1ccc(CN2CCc3[nH]c4ccccc4c3C2)cc1	TDP1 cell noCPT inconclusive
COc1ccc(CNc2cc(-c3ccccc3CN(C)C)ncn2)c(OC)c1	12-LOX inh inconclusive, TDP1 cell noCPT inconclusive (no result: IL1B secr inh, HT1080 IDH1KD tx, HT1080NT lethal)
CC(=O)n1cc([C@@H]2C=C(C(=O)O)O[C@H](OCc3ccc(CO)cc3)C2)c2ccccc21	12-LOX inh inconclusive
CCc1ccc(NC(=O)CCS(=O)(=O)c2cc(-c3cc(C)no3)ccc2OC)cc1	none (no result: IL1B secr inh, HT1080 IDH1KD tx, HT1080NT lethal, TDP1 cell noCPT, DT40 TDP1 CPT)
O=C(Nc1cccc(Cl)c1Cl)c1cc(S(=O)(=O)NCCc2ccccc2)ccc1F	TDP1 cell noCPT inconclusive, DT40 TDP1 CPT inconclusive
Cc1nc2ccccn2c1C(=O)N/N=C/c1cc(C)n(-c2ccc(Br)cc2)c1C	TDP1 cell noCPT 20.6µM, DT40 TDP1 CPT 18.4µM
COc1ccc2oc(C(=O)Nc3nc4ccc(S(C)(=O)=O)cc4s3)c(C)c2c1	IL1B secr inh -52, TDP1 cell noCPT 16µM, DT40 TDP1 CPT inconclusive
CCOc1ccc(C(=O)NCc2ccc3c(c2)CCN3C(=O)c2ccccc2)cc1	TDP1 cell noCPT 16µM, DT40 TDP1 CPT 13µM (no result: IL1B secr inh, HT1080 IDH1KD tx, HT1080NT lethal)
CC(C)(C)c1ccc(C(=O)N2CCC2(C)C(=O)Nc2cnc3ccccc3c2)cc1 (stereo not drawn)	12-LOX inh inconclusive, TDP1 cell noCPT 25.9µM, DT40 TDP1 CPT 23.1µM
COc1ccc(NC(=O)CSC2=Nc3ccccc3C3=NC(Cc4ccccc4)C(=O)N23)cc1 (stereo not drawn)	TDP1 cell noCPT 20.6µM, DT40 TDP1 CPT inconclusive (no result: IL1B secr inh, HT1080 IDH1KD tx, HT1080NT lethal)
CC(C)C[C@@H](CN1CCC[C@@H]1CN1C(=O)C(=O)NC[C@@H]1Cc1ccccc1)N1C[C@H](Cc2ccc(O)cc2)N(CC2CCCCCC2)C(=O)C1=O	IL1B secr inh -72, 12-LOX inh inconclusive, HT1080 IDH1KD tx inconclusive, HT1080NT lethal inconclusive, TDP1 cell noCPT inconclusive, DT40 TDP1 CPT inconclusive
Cc1ccc(C(=O)CSc2nnc(COc3cccc(C)c3)o2)cc1	none
COC(=O)Cc1[nH]n(-c2nc3ccccc3s2)c(=O)c1C(C)=O	12-LOX inh inconclusive, TDP1 cell noCPT 10µM
N#Cc1nccnc1S(=O)(=O)c1cccs1	IL1B secr inh -98, HT1080 IDH1KD tx inconclusive, HT1080NT lethal 21µM, TDP1 cell noCPT 1µM, DT40 TDP1 CPT 0.65µM
Cc1noc(C)c1NC(=O)N(C)C[C@H]1OCCCC[C@@H](C)Oc2ccc(NC(=O)Nc3ccc(F)cc3)cc2C(=O)N([C@@H](C)CO)C[C@H]1C	TDP1 cell noCPT 18µM, DT40 TDP1 CPT inconclusive
CN(C)c1ccc(-c2nc(NCCc3cnc[nH]3)c3ccccc3n2)cc1	TDP1 cell noCPT inconclusive, DT40 TDP1 CPT 13µM (no result: IL1B secr inh, HT1080 IDH1KD tx, HT1080NT lethal)
COC(=O)Cc1cc(=O)oc2cc(O)ccc12	IL1B secr inh -69.6
CC(NC(=O)c1cc2ccccc2[nH]1)c1ccccc1 (stereo not drawn)	none (no result: IL1B secr inh, HT1080 IDH1KD tx, HT1080NT lethal, TDP1 cell noCPT, DT40 TDP1 CPT)
CC(C)Oc1ccc(Br)cc1/C=N\NC(N)=S	12-LOX inh 39.8µM, TDP1 cell noCPT 16.4µM, DT40 TDP1 CPT inconclusive
NC(=S)N=Nc1c(O)n(CC(=O)Nc2ccccc2)c2ccccc12	HT1080 IDH1KD tx inconclusive, HT1080NT lethal inconclusive
COc1ccccc1N1CCN(C(=O)CSc2nnc3c4ccccc4n(CC(=O)O)c3n2)CC1	none
O=C(CSc1nnc(COc2cccc3cccnc23)o1)N1CCCC1	none
CCOC(=O)C(NC(=O)/C=C/c1cc(Cl)c(OCC)c(OC)c1)C(=O)OCC	none (no result: IL1B secr inh, HT1080 IDH1KD tx, HT1080NT lethal, TDP1 cell noCPT, DT40 TDP1 CPT)
CCC(=O)N1CCN(c2ccc(Cl)cc2NC(=O)Cc2ccc(Cl)cc2)CC1	IL1B secr inh inconclusive, HT1080 IDH1KD tx inconclusive, TDP1 cell noCPT inconclusive, DT40 TDP1 CPT inconclusive

Screening data from PubChem BioAssay.
